Most compounds without a hit are left out; they make up all but 18% or so of the library.
VP16 counter = VP16 counterscreen qHTS for inhibitors of ROR gamma transcriptional activity; Potency, µM (titrated, usually from 53.6 µM), actives largely listed as inhibitors; Drosophila S2 Gal4-VP16 UAS-luciferase, luminescence, 20 h; actives 3.5% (n = 310,000);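 also: Gal4-VP16 expression switched on by copper sulfate through the metallothionein promoter; nearly all actives have a fitted effect of over 50% in size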
TDP1 cell noCPT = qHTS for Inhibitors of human tyrosyl-DNA phosphodiesterase 1 (TDP1): qHTS in cells in absence of CPT; AID 686978, 2013; Potency, µM (series often up to 46.2 µM), actives largely listed as inhibitors; actives 15% (n = 420,000); DT40 Tdp1-/- hTDP1 cells, no CPT, ATP luminescence, 48 h; also: nearly all actives have a fitted effect of over 55% in size
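Readout: luminescence from CellTiter-Glo after 30 min in the dark at RT. Cells: DT40 Tdp1-/- with stable hTDP1, 400/well. Exposure: compounds alone, ≥48 hr, 37 °C.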
TDP1 cell CPT = qHTS for Inhibitors of human tyrosyl-DNA phosphodiesterase 1 (TDP1): qHTS in cells in presence of CPT; actives 12% (n = 420,000); chicken DT40 Tdp1-/-;hTDP1 cells + 20 nM CPT, ATP luminescence, 48 h; AID 686979, 2013; Potency, µM (doses to about 46.2 µM), most hits filed as inhibitors; also: nearly all actives have a fitted effect of over 55% in size
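Chicken DT40 Tdp1-/- cells complemented with human TDP1, 400 cells/well, exposed to compounds plus 20 nM camptothecin for at least 48 h at 37 C; viability read as ATP content by CellTiter-Glo luminescence.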
IL1B secr inh = qHTS for Inhibitors of Inflammasome Signaling: IL-1-beta AlphaLISA Primary Screen | actives 4.7% (n = 360,000) | AID 743279, 2014 | activity change, % at 57.5 µM | THP-1 LPS/ATP IL-1B secretion, AlphaLISA, 16 h; stronger effect = lower value; in the data active = activity change below about -50%; inconclusive = mostly about -30% to -49%
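Secreted IL-1B measured by AlphaLISA bead assay after 16 h compound exposure of THP-1 cells; compounds (final up to 57.5 uM) added 1 h before LPS (250 ng/mL) and ATP (1.25 mM) stimulation; lower signal means less secretion.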
LDHA inh = qHTS assay for inhibitors of human lactate dehydrogenase; purified LDHA, NADH/diaphorase-resazurin fluorescence; stronger effect = lower value; activity change, % (values are at about 110 or 230 µM); actives 0.15% (n = 480,000); in the data active = activity change below about -30%; inconclusive = mostly about -25% to -30%
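LDH5 2 nM; NADH 0.06 mM, pyruvate 0.2 mM; 200 mM Tris pH 7.4, EDTA, Tween-20; 5 min RT. Detection: diaphorase 0.133 mg/mL + resazurin 37 µM, fluorescence ex540/em590 at 0 and 20 min; normalized to enzyme-free and DMSO wells.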
RORgamma inh = qHTS for inhibitors of ROR gamma transcriptional activity | AID 2551, 2010 | Drosophila S2 Gal4-RORgamma UAS-luciferase reporter, 20 h | actives 5.4% (n = 310,000) | Potency, µM (top dose mostly 53.6 µM), most hits filed as inhibitors; also: nearly all actives have a fitted effect of over 60% in size
Target sequence (P51450 whole entry, looked up, the tested form may be a part): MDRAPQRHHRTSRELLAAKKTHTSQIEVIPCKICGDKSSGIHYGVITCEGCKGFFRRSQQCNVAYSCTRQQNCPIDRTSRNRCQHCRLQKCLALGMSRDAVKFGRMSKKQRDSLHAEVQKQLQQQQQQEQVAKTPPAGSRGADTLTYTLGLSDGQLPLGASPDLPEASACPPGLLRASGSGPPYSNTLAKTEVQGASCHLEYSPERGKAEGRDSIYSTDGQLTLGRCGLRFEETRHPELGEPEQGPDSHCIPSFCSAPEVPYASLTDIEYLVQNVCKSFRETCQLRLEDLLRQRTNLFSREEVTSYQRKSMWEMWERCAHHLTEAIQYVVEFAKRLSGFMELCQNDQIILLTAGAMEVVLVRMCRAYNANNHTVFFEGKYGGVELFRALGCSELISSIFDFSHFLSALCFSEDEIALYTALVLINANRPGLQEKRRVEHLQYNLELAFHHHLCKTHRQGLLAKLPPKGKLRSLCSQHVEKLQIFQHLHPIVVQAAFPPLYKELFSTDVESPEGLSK
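Drosophila S2 cells stably expressing Gal4-DBD/mouse RORγ fusion under metallothionein promoter plus UAS-luciferase; compound 1 h, then 700 uM CuSO4 induction for 20 h at ambient temperature; inhibition read as reduced luminescence.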
A number is an active result; 0 = inactive; ? = inconclusive; - = no result given; [ ] = another dose, or the depositor's remark. Unless noted, calls follow the shape of the dose curve; as a rule, active = well fitted curve in the direction sought with a large enough effect; inconclusive = small, poorly fitted or top-dose-only effect, or another doubt; inactive = no such curve, though single readings can be large; an effect the other way counts as inactive or inconclusive.

SMILES	VP16 counter	TDP1 cell noCPT	TDP1 cell CPT	IL1B secr inh	LDHA inh	RORgamma inh
C=CCc1cc(Cl)ccc1OCCCNC(C)CC (stereo not drawn)	0	15µM	16µM	0	0	0
CC1(C)CC(=O)C2=C(C1)OC(c1ccccc1)(C(C)(C)C)NC2=O (stereo not drawn)	-	-	-	-	0	-
Cc1cccc(C)c1OCCNC(=O)Cc1n[nH]c(=O)c2ccccc12	-	-	-	-	0	-
O=C1CCCN1CCCNc1nc2c(S(=O)(=O)c3ccccc3)nnn2c2ccc(Cl)cc12	0	?	21µM	?	0	0
Cc1cccc(NC(=O)CSCn2nnc3c(=O)[nH]c(Cc4ccc(F)cc4)nc32)c1C	-	-	-	-	0	-
O=C(O)C1CCCN(C(=O)c2ccoc2)C1 (stereo not drawn)	-	-	-	-	0	-
Clc1ccc(-n2ncc3c(NCCCn4ccnc4)ncnc32)cc1	0	0	?	0	0	0
COc1cc(-c2noc(CCC(=O)Nc3cc(C)ccc3C)n2)cc(OC)c1OC	-	12µM	18µM	-	0	-
Cc1oc(-c2ccccc2)nc1CC(=O)Nc1ccccc1Cl	-	-	-	-	0	-
CCOc1cccc(-c2nnc3n2N=C(c2ccc4ccccc4c2)CS3)c1	-	-	-	-	0	-
CCn1nc(C(=O)Nc2ccc(S(=O)(=O)N(C)C)cc2)c2ccccc2c1=O	-	-	-	-	0	-
Cc1ccc(S(=O)(=O)NNC(=O)c2ccc(C(=O)N(c3ccccc3)c3ccccc3)cc2)cc1	-	11µM	16µM	-	0	-
CCc1nnc(NC(=O)CCc2ccc(-c3ccc(C)c(C)c3)o2)s1	-	-	-	-	0	-
Cc1cc(C)cc(-n2c(C)nc3cc(C(=O)NCc4ccc(F)cc4)ccc32)c1	-	14.6µM	?	-	0	-
COc1cc(-c2cc3n(C)c(C)c(CCC(=O)NCc4ccccc4)c(=O)n3n2)cc(OC)c1OC	-	0	15µM	-	0	-
O=C(N/N=C/c1c[nH]c2ccccc12)c1ccn[nH]1	0	0	0	0	0	0
CN(C)c1ccc(-c2ccc([C@H]3[C@@H]4C=CCC[C@@]4(C)C(=O)N3Cc3ccccc3)c(F)c2)cc1	0	18.4µM	23.1µM	0	0	0
COC(=O)c1ccc(C)c(NC(=O)c2cnccn2)c1	-	-	-	-	0	-
O=C(O)CCN1C(=O)/C(=C2\C(=O)N(Cc3ccc(F)cc3)c3ccccc32)SC1=S	0	14.6µM	16.4µM	0	0	0
C/C(=N/OCc1ccc(C(N)=O)cc1)c1cc2ccccc2o1	-	-	-	-	0	-
CCC(C)C(NC(=O)c1ccccc1NC(=O)c1ccco1)C(=O)NNC(=O)c1ccc(OC)cc1 (stereo not drawn)	0	0	?	0	0	?
Cc1cc(C)cc(NS(=O)(=O)c2ccc3[nH]cc(C(=O)NC4CCCCC4)c(=O)c3c2)c1	-	16µM	23µM	-	0	-
COc1ccc(-c2cc(C(F)(F)F)nc(SCC(=O)NCc3ccc(OC)c(OC)c3)n2)cc1	-	?	23.1µM	-	0	-
CCN(c1ccccc1)S(=O)(=O)c1ccc(C(=O)NCC(=O)Nc2ccc(F)c(F)c2F)cc1	-	14.6µM	14.6µM	0	0	-
CC1Cc2ccccc2N1C(=O)C1CCN(S(=O)(=O)c2cccs2)CC1 (stereo not drawn)	0	0	?	-67	0	0
SMILES	VP16 counter	TDP1 cell noCPT	TDP1 cell CPT	IL1B secr inh	LDHA inh	RORgamma inh
COc1ccc(OC)c(C(O)c2ncc(-c3cccc4ccccc34)[nH]2)c1 (stereo not drawn)	-	25.9µM	18.4µM	0	0	-
C/C(CC(=O)NC12CC3CC(CC(C3)C1)C2)=N\NC(=O)c1ccc(F)cc1	?	0	0	0	0	17.8µM
Cc1[nH]c2ccc(-c3n[nH]c(=S)n3-c3ccccc3)cc2c1C	?	?	0	0	0	7.94µM
C=C(C(=O)c1ccccc1)C(C)CC(=O)c1ccccc1 (stereo not drawn)	17.8µM	14.6µM	23.1µM	-106.0	0	?
CCOC(=O)c1c(C)c(CCC(=O)NCCN2CCCC2)c(C)n1C	-	-	-	-	0	-
COc1cccc(-c2c(-c3cc(OC)cc(OC)c3)n(C)c3ccc(-c4ccc5[nH]ccc5c4)cc23)c1	-	?	?	0	0	-
CC(=O)N1CCC2(CC1)CC(=O)c1ccc(OCC(=O)NC3CCS(=O)(=O)C3)cc1O2 (stereo not drawn)	-	-	-	-	0	-
CN(C)CCNC(=O)c1cccc(-c2cnc3c(NC=O)cc(-c4cc(F)c(F)c(F)c4)cn23)c1	-	3.3µM	4.1µM	0	0	-
CC(C)Cn1nc(C(=O)Nc2nc3c(s2)CCC3)c2ccccc2c1=O	-	-	-	-	0	-
COc1cccc(NS(=O)(=O)c2ccc3[nH]cc(C(=O)NCCc4ccc(C)cc4)c(=O)c3c2)c1	-	16µM	15µM	-	0	-
Cc1ccc(NC(=O)c2nc[nH]c2C(=O)NCCN(CCNC(=O)c2[nH]cnc2C(=O)Nc2ccc(C)cc2)CCNC(=O)c2[nH]cnc2C(=O)Nc2ccc(C)cc2)cc1	-	16.4µM	?	?	0	-
O=C(CCc1ncc(-c2ccccc2F)o1)N1CCN(S(=O)(=O)c2ccc(F)c(Cl)c2)CC1	-	-	-	-	0	-
O=C(Nc1ccc(Cl)cc1)c1c2c(nc3ccccc13)CCCC2	-	-	-	-	0	-
Cc1nc2ccc(C(=O)NCc3ccccc3CN(C)C)cc2nc1C	-	-	-	-	0	-
COc1ccccc1N1CCN(C(=O)c2cnn(-c3ccc(F)cc3F)c2C2CCNCC2)CC1	-	18µM	0	-	0	-
CC1(C(=O)Nc2cnc3ccccc3c2)CCN1Cc1ccc(-c2ccccc2)o1 (stereo not drawn)	-	16µM	?	0	0	-
CCOc1cc(NC(=S)NCC2CCCO2)c(OCC)cc1NC(=O)C1CC1 (stereo not drawn)	0	4.61µM	0	0	0	11.2µM
Cc1ccc(C(=O)N2CCC(c3nc4cc(C(F)(F)F)ccc4s3)CC2)cn1	-	-	-	-	0	-
Cc1ccc(Cl)c2c(C=O)c(C(C)(C)C)[nH]c12	-	-	-	-	0	-
NS(=O)(=O)c1ccc(N/N=C/c2cccc([N+](=O)[O-])c2)cc1	-	-	-	-	0	-
OC(c1cccc(Cl)c1)c1nccc2ccccc12 (stereo not drawn)	?	0	0	0	0	0[1.91 µM]
Cc1ccc([C@@H]2CC=C(C(=O)O)[C@H](c3ccc(Cl)cc3)N2S(=O)(=O)c2ccc(C)cc2)cc1	-	0	0	0	0	-
N#Cc1ccccc1CSc1nnnn1-c1ccc(Cl)cc1	-	-	-	-	0	-
CCOc1ccccc1NC(=O)COc1cccc2c(=O)n(CCOC)ccc12	-	13µM	12µM	-	0	-
N#Cc1ccc(-c2nc3c4ccccc4ccn3c2Cc2ccsc2)cc1	-	13µM	13µM	0	0	-
CSc1ccccc1NC(=O)c1ccccc1C(F)(F)F	-	-	-	-	0	-
Cc1ccc(C(=O)NNC(=O)c2ccc3ccccc3c2)cc1	-	?	0	0	0	-
CCCCNC(=S)N(C)/N=C/c1cc(Br)ccc1F	-	-	-	-	0	-
